This is an account of results in PubChem BioAssay (NCI).

Common to all, as to test: NCI-60 one-dose screen, 48 h (100 = growth as untreated, 0 = no growth, -100 = all killed)
What all share (settings): 10 µM

The subject of experiment [1] is NCI-H23 lung.
The test system of experiment [2] is NCI-H226 lung.
The test system of experiment [3] is NCI-H322M lung.
For experiment [4], the system named is NCI-H460 lung.
Experiment [5] concerns HOP-92 NSCLC.
Experiment [6] relates to NCI-H522 lung.
Experiment [7] relates to A549/ATCC NSCLC.
The test system of experiment [8] is 786-0 renal.
In experiment [9] the test system is COLO 205 colon.

This is part of a sample that, as a whole, favours compounds with a hit. Of some 83,000 tested, about 20% had one in any assay.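 The endpoint reported here, percent growth, reads 100 for growth as untreated, 0 for no net growth and -100 for all cells dead.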 A number with no mark means an inactive call. Activity calls are given as the source filed them. The calls were made as follows: active = growth percent below 10; inactive = the rest.

On to `CNC(=S)Sc1ccc([N+](=O)[O-])cc1[N+](=O)[O-]`, for which the growth was 83.5% in experiment [1]; 78.9% in [2]; 99.1% in experiment [3]; 102% in experiment [4]; 23.6% in experiment [5]; -57.7% (active) in experiment [6]. Besides, the growth was 80.8% in [7], 93.9% in experiment [8] and -35.1% (active) in experiment [9].

Regarding `COc1ccc(C2CC(c3ccc(-c4ccccc4)cc3)=NN2c2ccc(S(N)(=O)=O)cc2)cc1` (centres undefined), the growth in experiment [1] is 80.9%; in experiment [2] it was 74.9%; in experiment [3] it was 68.5%; in experiment [4] it was 41.9%; in experiment [5], 35.6%; in [6], 40.3%. The results for the growth in experiment [7], in experiment [8] and in [9] were 47.3%, 92.1% and 83.8%, respectively.

With `N=C(N)c1ccc(-c2ccc(-c3ccccc3)s2)cc1F`, the growth in experiment [1] is -65.9% (active); in experiment [2] it was -62.7% (active); in experiment [3], -88.5% (active); in experiment [4] it was -79.5% (active); in experiment [5] it was -83.7% (active); in [6] it was -75.2% (active). Besides, the growth in experiment [7] was -74.2% (active); in [8] it was -85% (active); in experiment [9], -78.1% (active).

As to `COc1cc(-c2cc(-c3cc(OC)c(OC)c(OC)c3)nc3nc(N)[nH]c(=O)c23)ccc1Oc1ccnc2cc(Cl)ccc12`, the growth in experiment [1] is 42.1%; in [2] it was 76%; in [3], 37.5%; in [4], 13.8%; in [5] it was 6.33% (active); in experiment [6], 29.9%. Moreover, the growth in experiment [7] was 32.3%; in experiment [8], 51.4%; in experiment [9] it was 105%.

For the molecule `Cc1ccc(Cl)cc1Nc1nc(C(F)(F)F)ccc1C(=O)N/N=C/c1c(Cl)cccc1Cl`, the growth in experiment [1] is 6.65% (active); in experiment [2], -40.5% (active); in experiment [3], 17.8%; in [4], -0.639% (active); in experiment [5], -31% (active); in [6] it was -16.7% (active). For the same molecule, the figures for the growth in [7], in experiment [8] and in experiment [9] were -9.23% (active), -32.6% (active) and -51.5% (active), respectively.

Take `O=[N+]([O-])c1ccc2c(c1)Cc1cc(I)ccc1-2`: the growth in experiment [1] is 99.4%; in experiment [2] it was 97.7%; in experiment [3] it was 104%; in [4] it was 98.4%; in [5], 89.4%; in experiment [6] it was 95.7%. Besides, the growth in experiment [7] was 94.7%; in [8], 90%; in experiment [9], 108%.
